Where “and” joins values, the source holds several entries; their conditions need not be identical. Equal values may be shown once. About 83,000 compounds went through this panel and 20% of them were active in at least one assay; those are over-represented in the sample as a whole.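 Method: cells in 96-well plates; compound added at one concentration; 48 h incubation; percent growth measured; values under 10 scored active.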 Unmarked numbers belong to inactive results. Calls of active or inactive are those of the source.

The test system of this experiment is MDA-MB-468 breast. The experiment in a line: NCI-60 one-dose screen, 48 h (100 = growth as untreated, 0 = no growth, -100 = all killed). The settings on record: 10 µM unless noted.
For `Cc1nc(NC(=O)COc2ccc(/C=C3\Cc4ccc(Cl)cc4C3=O)cc2)sc1C`, the growth was 112%. In the case of `CCSC1=CC(=O)c2ccccc2C1=O`, the growth was -88.1% (active). The same measure for `CNC(=O)c1cc(Oc2ccc3nc(NC(=O)c4ccc5ncccc5c4)sc3c2)ccn1`: 73.7%.

On to `c1ccc(C2CC(c3cccc(Nc4ccncc4)c3)=NN2c2ccccc2)cc1` (stereo not given), for which the growth is 24.2%. `CCCCCCCCCCCCCCCCNC(=O)OC(C)C`: the growth is 36.1%. Regarding `CC1(C)CCC(S(=O)(=O)c2ccc3c(c2)/C(=N\O)c2cc(S(=O)(=O)N4CCN(c5ccc(F)cc5O)CC4)ccc2-3)CC1`, the growth is -82.5% (active). As to `CCN(CC)c1ccc(/C=N\NC(=O)/C=C/C=C/c2ccc3c(c2)OCO3)c(O)c1`, the growth is 13.4%. The value for `O=C(CSc1nnc(-c2cccs2)n1-c1ccccc1)Nc1ccccc1` was 49.1%. As to `COc1ccc(/C=C/C(=O)c2cc3c(N)c(C(=O)Nc4ccc(OC)cc4)sc3nc2C)cc1`, the growth was 11.6%. As for `c1ccc(-c2n(Cc3ccc4ccccc4c3)c3c4ccccc4c4ccccc4c3[n+]2Cc2ccc3ccccc3c2)cc1`, the growth is -75.5% (active).

Regarding `CC(C)NS(=O)(=O)c1cccc(-c2ccc3c(=O)n(CCCN)c4c(c3c2)C(=O)c2ccccc2-4)c1`, the growth was 111%. As for `O=S(=O)(O)c1ccc(N/N=C/c2ccccc2Cl)cc1`, the growth was 107%. Take `COc1cc(NC(=O)CCSc2nc3ccc(Cl)cc3c(=O)n2Cc2ccccc2)cc(OC)c1OC`: the growth was 93%. In the case of `C/C(=N/Nc1nc2ccccc2n1C)c1ccccn1`, the growth is -41.9% (active). Regarding `CCCCN1CCCC[C@@H]1C(=O)N[C@H](C(=O)N(C)[C@H](CCc1nc(C(=O)N[C@@H](Cc2ccccc2)C[C@H](C)C(=O)OC)cs1)C(C)C)C(C)C`, the growth was 22.3%. The value for `N#CC1c2ccccc2C=CN1C(=O)CCCl` (stereo not given) was 24.2%. The same measure for `Nc1ccc2c(c1)/C(=N/O)c1cc([N+](=O)[O-])ccc1-2`: 89.8%. As to `Nc1cc(-c2cccc(OC(F)(F)F)c2)nc2ccc(N3CCCC3)cc12`, the growth is -10.7% (active) and -15.9% (active) and -23.5% (active). For the compound `COc1cc(-c2noc(C[C@@H](NC(=O)OCc3ccccc3)C(C)C)n2)cc(OC)c1OC`, the growth is 88.5%.

In the case of `Oc1ccc(CSc2nnc(-c3cnccn3)o2)c2cccnc12`, the growth was 7.59% (active).

As to `Nc1ncnc2c1N=C(c1ccc(Cl)cc1)CC(c1cccc(Nc3ccnc4cc(Cl)ccc34)c1)N2` (stereo not given), the growth is 75%. The same measure for `Oc1c(Cl)c2ccccc2c2ccccc12`: 112%; for `CC12CCC3c4ccc(O)cc4CCC3C1CCC2=O` (stereo not given): 96.4%; for `CC(C)c1c(C(=O)c2ccccc2)c(-c2ccccc2)c(-c2ccc(F)cc2)n1CC[C@@H](O)C[C@@H](O)CC(=O)O`: 39.2%. As to `Clc1cccc(Nc2ncnc3ccc(-c4cnc5[nH]ccc5c4)cc23)c1`, the growth is -16.9% (active). The value for `COC(=O)c1cccnc1` was 97.7%; that for `COC(=O)CCCCCn1c2ccccc2c2c3c(c4c5ccccc5[nH]c4c21)C(=O)N(O)C3=O` was 45.3%; that for `CC1Cc2c(Cl)ncnc2N(C)c2ccc(O)cc21` (stereo not given) was -6.93% (active). The same measure for `COC(=O)c1nc(-c2ccccc2)oc1S(=O)(=O)Cc1ccccc1`: 59.3%; for `CC(=O)Nc1ccc(S(=O)(=O)Nc2cccc(-c3nc(-c4ccc(NC(=O)c5cccnc5)cc4Cl)no3)c2)cc1`: 18.4%; for `O=S(=O)(NCCCNc1nccc(-c2c(-c3cccc(O)c3)nc3occn23)n1)c1ccc(Cl)cc1`: 105%. Take `COc1ccc(C(=O)Nc2ncc(Cc3ccc(F)cc3)s2)cc1`: the growth is 22.4%. For `CC(=O)Nc1nc2c(s1)CCc1c-2cn(S(=O)(=O)c2ccccc2)c1-c1ccccc1`, the growth is 61.6%. As for `O=C1/C(=C/c2ccccc2)SC(=S)N1CCc1ccc(O)cc1`, the growth is 73.9%.

Take `CO/C=C/C(=O)c1cc2cnc3c(=N)cc(NC(=O)C(C)C)c([nH]1)c23`: the growth was -54.9% (active). Turning to `CC(=S)Nc1ccccc1`, the growth is 103%. As for `COc1cc2[nH]c(C(=O)c3cc(OC)c(OC)c(OC)c3)c(N)c2cc1C#CCO`, the growth was 25.6%. The value for `C=C1N(C)c2ccc(Cl)cc2C1(C)C` was 5.23% (active); that for `Cn1c([N+](=O)[O-])cnc1/C=C1\Oc2ccccc2C1=O` was 28.3%.

In the case of `CCn1c(=O)c2c(=O)c3c4c(oc3oc2c2ccccc21)C(=O)c1ccccc1C4=O`, the growth was -29.6% (active).

These data come from PubChem BioAssay (NCI).
